According to a collection of fitness landscapes (doi:10.1126/science.1257360):
The full ranking holds about 140,000 sequences; the median of “enrichment ratio after two sorts for PhoP signalling” is about 0, and the highest 2% start at about 11. The list comes from a sample in which the highest values are over-represented; it also holds similar and randomly drawn sequences.

B1: PhoQ; a variant is named by its letters at X, in order, P23837 (parent)
chain: MKKLLRLFFPLSLRVRFLLATAAVVLVLSLAYGMVALIGYSVSFDKTTFRLLRGESNLFYTLAKWENNKLHVELPENIDKQSPTMTLIYDENGQLLWAQRDVPWLMKMIQPDWLKSNGFHEIEADVNDTSLLLSGDHSIQQQLQEVREDDDDAEMTHSVAVNVYPATSRMPKLTIVVVDTIPVELKSSYMVWSWFIYVLSANLLLVIPLLWVAAWWSLRPIEALAKEVRELEEHNRELLNPATTRELTSLVRNLNRLLKSERERYDKYRTTLTDLTHSLKTPLXXLQXXLRSLRSEKMSVSDAEPVMLEQISRISQQIGYYLHRASMRGGTLLSRELHPVAPLLDNLTSALNKVYQRKGVNISLDISPEISFVGEQNDFVEVMGNVLDNACKYCLEFVEISARQTDEHLYIVVEDDGPGIPLSKREVIFDRGQRVDTLRPGQGVGLAVAREITEQYEGKIVAGESMLGGARMEVIFGRQHSAPKDE

Variants of: B1
Experiment: enrichment ratio after two sorts for PhoP signalling (ratio (wild type AVST 3.29)); higher = more functional
Conditions: with PhoP (E. coli)

Variant | enrichment ratio
AARL | ≤ 0.25
DMIF | ≤ 0.25
HGMC | 13.3
PFMC | ≤ 0.25
TFMC | 16.5
TIMC | 9
KSMC | ≤ 0.25
NGMC | ≤ 0.25
TRMC | 2.53
FSMC | 16.1
SGMC | 12.8
FCMC | ≤ 0.25
SGFC | ≤ 0.25
KFMC | ≤ 0.25
KDFY | ≤ 0.25
EPYY | ≤ 0.25
FDYI | ≤ 0.25
QVCS | ≤ 0.25
LEAV | ≤ 0.25
REVC | ≤ 0.25
FGTK | ≤ 0.25
RCMC | ≤ 0.25
ACMM | 14.1
HKMM | ≤ 0.25
TVMM | 0.563

Variant | enrichment ratio
ANRA | ≤ 0.25
ANRM | ≤ 0.25
AVMM | 52.7
MEMM | 0.38
TKMM | 31.6
ANMM | 32.7
FVMM | 8.76
HPRS | ≤ 0.25
SFMM | 0.454
EPTF | ≤ 0.25
ATNR | ≤ 0.25
FVFQ | ≤ 0.25
DMFY | ≤ 0.25
NDFH | ≤ 0.25
YEAF | ≤ 0.25
WSCA | ≤ 0.25
AYMM | ≤ 0.25
AKMM | 30.4
ARMM | 5.29
AAPM | 4.08
ASMM | 41.3
APMM | ≤ 0.25
ADMM | ≤ 0.25
AHMM | ≤ 0.25
AAMM | 13

Variant | enrichment ratio
VRMM | ≤ 0.25
AIMM | 35.5
IEAL | ≤ 0.25
NQSL | ≤ 0.25
PQWK | ≤ 0.25
SKWQ | ≤ 0.25
TVSH | 15.9
TVME | 11.7
PVME | ≤ 0.25
SPSH | ≤ 0.25
KSSH | ≤ 0.25
TVHE | ≤ 0.25
TSKH | ≤ 0.25
TVCI | 0.444
KCME | ≤ 0.25
TVCE | 13.5
TSSH | 11.3
HCSH | ≤ 0.25
HTVK | ≤ 0.25
KMRS | ≤ 0.25
IPKF | ≤ 0.25
AQWL | ≤ 0.25
PAAR | ≤ 0.25
LETM | ≤ 0.25
RMVY | ≤ 0.25

Variant | enrichment ratio
NVCS | ≤ 0.25
TVCS | 11.4
PVCA | ≤ 0.25
TVCA | 14.5
SPCA | ≤ 0.25
PVCS | ≤ 0.25
PKSQ | ≤ 0.25
RQKT | ≤ 0.25
IWNV | ≤ 0.25
LQKK | ≤ 0.25
LFFM | ≤ 0.25
ITFY | ≤ 0.25
WWLL | ≤ 0.25
SNCS | 19.6
SNAI | 22
WQCS | ≤ 0.25
LNAI | ≤ 0.25
SQCS | 14.7
IQCS | ≤ 0.25
SNIF | ≤ 0.25
SFAI | ≤ 0.25
SNNW | 1.31
GFWW | 1.03
LGGY | ≤ 0.25
ESVH | ≤ 0.25

Variant | enrichment ratio
PMVM | ≤ 0.25
KCTV | ≤ 0.25
TCTV | 12.6
GMTV | 0.937
TCTF | 12.4
KCTF | ≤ 0.25
LSTF | ≤ 0.25
LQSN | ≤ 0.25
PMKC | ≤ 0.25
AKDL | ≤ 0.25
NKTC | ≤ 0.25
MKFC | ≤ 0.25
MEFA | ≤ 0.25
MESC | 10.2
MFTC | ≤ 0.25
MEFC | 12.8
METC | 45.8
LQYS | ≤ 0.25
KENY | ≤ 0.25
IMSK | ≤ 0.25
EIPN | ≤ 0.25
PLSG | ≤ 0.25
TESN | 20.2
SRSG | ≤ 0.25
TESG | 24.9

Variant | enrichment ratio
MRSG | ≤ 0.25
SLSG | 11.8
QESG | 6.03
QESN | 5.1
PESG | ≤ 0.25
NESG | ≤ 0.25
MESG | 15.7
MESN | 7.39
GKLS | ≤ 0.25
SVRW | ≤ 0.25
RDAA | ≤ 0.25
KNCK | ≤ 0.25
VGMN | ≤ 0.25
HWYH | ≤ 0.25
IYMC | ≤ 0.25
EKVI | ≤ 0.25
HFDW | ≤ 0.25
HAFN | ≤ 0.25
EAES | ≤ 0.25
SQSG | 6.12
SCSG | 20.2
AKSG | 5.13
SESG | 28.9
STSG | 8.56
KYSG | ≤ 0.25

Variant | enrichment ratio
AESN | 11
FCSG | ≤ 0.25
AESG | 25.4
LITF | ≤ 0.25
ATGN | 3.43
GGVC | ≤ 0.25
HEMV | ≤ 0.25
SNMH | 11.9
SNWR | ≤ 0.25
SNVC | 11.5
SLVC | ≤ 0.25
TGVC | 16.8
SNCH | 7.35
SNVG | 3.21
HEMI | 12.7
PGVC | ≤ 0.25
HEMR | ≤ 0.25
ANPD | ≤ 0.25
TGHW | ≤ 0.25
KVMG | ≤ 0.25
IFMF | ≤ 0.25
WNFI | ≤ 0.25
ILYP | ≤ 0.25
PDCM | ≤ 0.25
GIVC | 4.3

Variant | enrichment ratio
SNME | 14.4
SNMS | 12
SNMA | 7.05
SNHE | ≤ 0.25
GNVC | 11.6
SNFE | ≤ 0.25
SNMW | 3.59
GNVG | 2.06
SNMG | 12.5
SNLW | 7.18
SNMD | 1.49
YALF | 3.8
PCNL | ≤ 0.25
QLCD | ≤ 0.25
TKMD | 0.263
FIAQ | ≤ 0.25
FTMY | 4.04
RWMS | ≤ 0.25
HEPN | 18.8
HEPH | ≤ 0.25
SQCV | 6.68
GIMF | 6.62
WQCV | ≤ 0.25
HEVN | ≤ 0.25
GNMF | 15.2

Variant | enrichment ratio
SNMF | 19.4
GYMF | ≤ 0.25
SLMF | 2.69
SNCV | 14.2
HEMF | ≤ 0.25
EGYW | ≤ 0.25
FYIV | ≤ 0.25
VIWQ | ≤ 0.25
NEFL | ≤ 0.25
HMPY | ≤ 0.25
RMDS | ≤ 0.25
WDAC | ≤ 0.25
ILVT | ≤ 0.25
GQDA | ≤ 0.25
SNLT | 7.56
SNYV | 0.433
SNMR | 1.49
SRLI | 6.88
SNLI | 11.3
SNLS | 11.5
SNVA | 6.33
SNMV | 18.5
TPLI | ≤ 0.25
SNMI | 19.8
SNLA | 6.53

Variant | enrichment ratio
SNIV | 9.73
PWPK | ≤ 0.25
GTKI | ≤ 0.25
MYMW | ≤ 0.25
HSYK | ≤ 0.25
GPQG | ≤ 0.25
KMHW | ≤ 0.25
GDTD | ≤ 0.25
DSIT | ≤ 0.25
NPMD | ≤ 0.25
WFPK | ≤ 0.25
QDRV | ≤ 0.25
DPTF | ≤ 0.25
PMYV | ≤ 0.25
VYLQ | ≤ 0.25
GYLQ | ≤ 0.25
VTLQ | 11.3
TTLQ | 10.7
GTLQ | 15.2
FTLQ | 6.79
VFLQ | ≤ 0.25
YTLQ | 12.8
QPLQ | ≤ 0.25
SQPR | ≤ 0.25
IAGV | ≤ 0.25

Variant | enrichment ratio
HKDW | ≤ 0.25
GERY | ≤ 0.25
SAVR | ≤ 0.25
MMAP | ≤ 0.25
RAVP | ≤ 0.25
WSVY | ≤ 0.25
STPW | ≤ 0.25
SLTG | 12.5
RING | ≤ 0.25
KYMG | ≤ 0.25
WLTG | ≤ 0.25
SIMG | 13.2
PLTG | ≤ 0.25
KYNG | ≤ 0.25
SING | 13.7
TING | 13.9
SIGG | 6.86
NING | ≤ 0.25
SLNG | 0.339
DHDM | ≤ 0.25
DCPT | ≤ 0.25
ELTP | ≤ 0.25
IKSW | ≤ 0.25
GMDV | ≤ 0.25
TNRI | ≤ 0.25

Variant | enrichment ratio
SCYN | ≤ 0.25
YRVE | ≤ 0.25
SSTG | 12.4
SQTG | 9.26
KYTG | ≤ 0.25
SFTG | 5.29
STTG | 7.62
SITG | 16.2
LIWW | ≤ 0.25
TSIP | ≤ 0.25
IDFC | ≤ 0.25
QELP | ≤ 0.25
ADAS | ≤ 0.25
NGAS | 0.365
RGAS | ≤ 0.25
KSAS | ≤ 0.25
CSAT | ≤ 0.25
KDAS | ≤ 0.25
TGAS | 14
CSAS | 36.6
TDAS | 11.6
PRQF | ≤ 0.25
AFYG | ≤ 0.25
EQHW | ≤ 0.25
ESQM | ≤ 0.25

Variant | enrichment ratio
WSTG | ≤ 0.25
PICR | ≤ 0.25
MESI | 12.5
TESQ | 22.8
TESA | 11.7
QESI | 7.8
MQSI | ≤ 0.25
QESA | ≤ 0.25
MCSI | 12.5
QESQ | ≤ 0.25
MMSI | 8.62
NESQ | ≤ 0.25
NESA | ≤ 0.25
MCSK | ≤ 0.25
